Source: PubChem BioAssay (Tox21)
Several values for one entry are separate records, joined by “and”; a condition that tells them apart may be missing. Identical values can stand only once. Inconclusive results are not listed. A call without a number means that no potency is given here. Some compounds were tested as several samples or in several runs, with calls that do not always agree. Activity calls are given as the source filed them. Unless noted, calls follow the shape of the dose curve; as a rule, active = well fitted curve in the direction sought with a large enough effect in the repeat runs; inconclusive = weak or mixed curves; inactive = no such curve, though single readings can be large; an effect the other way counts as inactive or inconclusive.

Experiments:
[1] = molecular target: Luciferin 4-monooxygenase (Photinus pyralis) (UniProt P08659); assay: qHTS assay to identify small molecule inhibitors of firefly luciferase (AID 1224835); also: nearly all actives have a fitted effect of over 25% in size; also: potency is read from the fitted curve at half-maximal effect
Chain of Luciferin 4-monooxygenase (Photinus pyralis) (P08659 whole entry, looked up): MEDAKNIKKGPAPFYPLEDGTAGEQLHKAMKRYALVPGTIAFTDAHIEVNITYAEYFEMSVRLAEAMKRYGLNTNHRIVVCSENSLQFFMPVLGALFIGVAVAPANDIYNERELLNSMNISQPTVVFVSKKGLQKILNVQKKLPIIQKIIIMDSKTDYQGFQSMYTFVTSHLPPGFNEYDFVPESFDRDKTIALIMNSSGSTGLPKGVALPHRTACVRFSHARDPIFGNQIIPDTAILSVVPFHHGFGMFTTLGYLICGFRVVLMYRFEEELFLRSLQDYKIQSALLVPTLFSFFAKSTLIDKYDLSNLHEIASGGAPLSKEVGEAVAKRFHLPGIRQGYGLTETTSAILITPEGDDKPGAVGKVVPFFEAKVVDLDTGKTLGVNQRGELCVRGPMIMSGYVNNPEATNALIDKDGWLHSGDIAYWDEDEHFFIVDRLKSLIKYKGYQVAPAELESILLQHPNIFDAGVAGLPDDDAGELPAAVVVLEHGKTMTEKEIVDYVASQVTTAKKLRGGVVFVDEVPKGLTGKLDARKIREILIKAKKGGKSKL
Summary of the method: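 Inhibition of purified Photinus luciferase is measured by luminescence. Substrate levels (D-luciferin, ATP) sit at their KM values. Each compound is tested in a concentration series.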

[2] = qHTS assay to identify small molecule antagonists of the constitutive androstane receptor (CAR) signaling pathway - cell viability counter screen (AID 1224837); also: series mostly up to about 92 µM; nearly all actives have a fitted effect of over 45% in size
Summary of the method: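 Using CellTiter-Fluor, viability is scored in HepG2 cells stably carrying hCAR and a 2.2kb CYP2B6 reporter after 23 hr compound exposure across 15 concentrations, with CITCO present at 50 nM.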

[3] = molecular target: Nuclear receptor subfamily 1 group I member 3 (Homo sapiens) (UniProt Q14994); assay: qHTS assay to identify small molecule agonists of the constitutive androstane receptor (CAR) signaling pathway (AID 1224839); also: nearly all actives have a fitted effect of over 15% in size; also: potency is read from the fitted curve at half-maximal effect
Chain of Nuclear receptor subfamily 1 group I member 3 (Homo sapiens) (Q14994 whole entry, looked up): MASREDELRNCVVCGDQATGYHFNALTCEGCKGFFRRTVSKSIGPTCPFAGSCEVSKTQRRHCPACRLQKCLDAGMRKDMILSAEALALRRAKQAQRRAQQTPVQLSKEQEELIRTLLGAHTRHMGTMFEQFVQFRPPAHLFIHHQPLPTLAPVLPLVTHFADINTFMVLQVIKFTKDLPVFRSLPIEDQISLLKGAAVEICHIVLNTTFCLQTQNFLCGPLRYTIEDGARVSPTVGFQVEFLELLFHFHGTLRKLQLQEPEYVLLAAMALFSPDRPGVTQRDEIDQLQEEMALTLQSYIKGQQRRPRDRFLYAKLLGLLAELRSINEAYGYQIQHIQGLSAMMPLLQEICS
Summary of the method: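 Compounds tested at 15 concentrations on HepG2 cells stably harbouring hCAR and CYP2B6-2.2kb reporter constructs, co-treated with PK11195 (0.75 uM final), 24 h at 37 C; luminescent reporter signal quantified.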

[4] = qHTS assay to identify small molecule antagonists of the estrogen related receptor signaling pathway with the pleiotropic PPARgamma coactivator (PGC) from Tox21 10K library - cell viability counter screen (AID 1224840; active = well fitted cell-killing curve with a large enough effect in the repeat runs, not every such curve was filed as active; also: nearly all actives have a fitted effect of over 40% in size; also: potency is read from the fitted curve at half-maximal effect)
Summary of the method: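 Here the PGC/ERR cells serve as a cytotoxicity control: they are exposed to compounds for 17.5 hours at 37 C, and live-cell signal is quantified using CellTiter-Fluor fluorescence.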

[5] = qHTS assay to identify small molecule agonists of the hypoxia (HIF-1) signaling pathway - cell viability counter screen (AID 1224844; calls by dose curve; also: nearly all actives have a fitted effect of over 50% in size; also: potency is read from the fitted curve at half-maximal effect)
Summary of the method: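 Multiplexed with the HRE beta-lactamase assay, this viability read used CellTiter-Glo luminescence (30 min, RT) on HRE-bla ME-180 cells treated 17 hrs with compounds in 0.5% dialyzed FBS medium.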

[6] = molecular target: Nuclear receptor subfamily 1 group I member 3 (Homo sapiens) (UniProt Q14994); assay: qHTS assay to identify small molecule antagonists of the constitutive androstane receptor (CAR) signaling pathway (AID 1224838);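 also: HepG2 cells stably expressing hCAR with CYP2B6 luciferase reporter stimulated by CITCO; nearly all actives have a fitted effect of over 40% in size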; also: potency is read from the fitted curve at half-maximal effect
Summary of the method: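 Reporter luminescence was quantified after 24 h exposure of hCAR/CYP2B6-2.2kb double-stable HepG2 cells to compounds at 15 concentrations in the presence of 50 nM CITCO final.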

[7] = molecular target: Thyrotropin receptor (Homo sapiens) (UniProt P16473); assay: qHTS assay to identify small molecule agonists of the thyroid stimulating hormone receptor (TSHR) signaling pathway (AID 1224843; calls by dose curve; also: nearly all actives have a fitted effect of over 45% in size)
Chain of Thyrotropin receptor (Homo sapiens) (P16473 whole entry, looked up): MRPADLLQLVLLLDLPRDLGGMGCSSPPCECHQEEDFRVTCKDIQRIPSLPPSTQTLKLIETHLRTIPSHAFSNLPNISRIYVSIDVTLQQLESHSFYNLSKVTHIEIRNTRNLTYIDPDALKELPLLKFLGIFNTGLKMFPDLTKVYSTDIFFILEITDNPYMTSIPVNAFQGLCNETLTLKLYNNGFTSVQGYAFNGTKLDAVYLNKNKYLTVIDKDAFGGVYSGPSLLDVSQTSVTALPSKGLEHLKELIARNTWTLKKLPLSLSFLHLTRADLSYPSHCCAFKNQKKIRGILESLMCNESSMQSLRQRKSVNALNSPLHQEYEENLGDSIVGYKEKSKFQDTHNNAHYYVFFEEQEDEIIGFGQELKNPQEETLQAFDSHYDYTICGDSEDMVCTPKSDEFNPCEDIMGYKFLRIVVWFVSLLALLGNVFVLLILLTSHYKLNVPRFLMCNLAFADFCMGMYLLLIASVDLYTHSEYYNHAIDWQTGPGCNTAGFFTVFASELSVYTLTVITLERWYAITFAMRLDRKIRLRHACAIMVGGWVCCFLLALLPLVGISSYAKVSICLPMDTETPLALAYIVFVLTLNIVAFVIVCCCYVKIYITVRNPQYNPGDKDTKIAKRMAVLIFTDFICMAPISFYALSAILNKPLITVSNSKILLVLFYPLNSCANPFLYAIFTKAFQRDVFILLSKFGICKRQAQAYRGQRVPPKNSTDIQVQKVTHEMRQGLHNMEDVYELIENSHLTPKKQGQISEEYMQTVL
Summary of the method: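 HEK293 cells stably bearing the thyrotropin receptor were plated at 800 cells/well and challenged with compound (30 min, RT). Accumulated cAMP was quantified via cAMP-d2 competing for cryptate-tagged antibody.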

[8] = qHTS assay to identify small molecule agonists of the constitutive androstane receptor (CAR) signaling pathway - cell viability counter screen (AID 1224836); also: series mostly up to about 92 µM; nearly all actives have a fitted effect of over 45% in size
Summary of the method: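 23 h treatment, 37 C, 5% CO2. Cell line: HepG2 stably expressing hCAR with a CYP2B6-2.2kb construct. Co-treatment: PK11195, 0.75 uM final. Read-out: CellTiter-Fluor fluorescence intensity.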

[9] = qHTS assay to identify small molecule antagonists of the estrogen related receptor signaling pathway with the pleiotropic PPARgamma coactivator (PGC) from Tox21 10K library (AID 1224841; call rule not given here; also: actives are mostly falling curves and most rising ones were filed inactive; nearly all actives have a fitted effect of over 50% in size; also: potency is read from the fitted curve at half-maximal effect)
Summary of the method: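 Each well held 2,000 PGC/ERR cells, pre-incubated six hours (37 C, 5% CO2). Test substances in DMSO were added by pin tool and left for 18 h at 37 C before luciferase detection by One-Glo.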

[10] = qHTS assay to identify small molecule agonists of the estrogen related receptor signaling pathway with the pleiotropic PPARgamma coactivator (PGC) from Tox21 10K library (AID 1224842); also: nearly all actives have a fitted effect of over 15% in size
Summary of the method: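 Luminescence from One-Glo (30 min, room temperature) measured after PGC/ERR cells had 18 h at 37 C with pinned compound (23 nL in DMSO). Cells had been seeded at 2,000 per well and pre-incubated 6 h.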

| SMILES | Potency [1] | Potency [2] | Potency [3] | Potency [4] | Potency [5] | Potency [6] | Potency [7] | Potency [8] | Potency [9] | Potency [10] |
| --- | --- | --- | --- | --- | --- | --- | --- | --- | --- | --- |
| Oc1ccc(Cl)cc1Cc1cc(Cl)ccc1O | inactive | inactive | inactive | 24.8 µM (active) | 54.9 µM (active) and inactive | – | – | – | – | – |
| CC(C)CCCCCCc1ccc(O)cc1 | 36.2 µM (active) and inactive | – | – | 48.6 µM (active) | 11.2 µM (active) | 1.11 µM (active) | – | – | – | – |
| O=C1OC2(c3ccc(O)cc3Oc3cc(O)ccc32)c2ccccc21 | inactive | – | – | – | inactive | – | inactive | – | – | – |
| CCCN[C@H]1CCc2nc(N)sc2C1 | – | inactive | inactive | inactive | inactive | inactive | inactive | inactive | – | – |
| NCCCCCC(=O)O | inactive | inactive | – | inactive | inactive | – | – | – | – | – |
| C=C(C)C1CC=C(C)C(OC(C)=O)C1 (stereo unspecified) | inactive | inactive | – | inactive | inactive | – | – | – | inactive | inactive |
| O=C(O)c1cc(Cl)cc(Cl)c1 | – | inactive | inactive | inactive | inactive | inactive | inactive | inactive | inactive | inactive |
| C#CC(C)(CC)OC(=O)c1ccccc1C(=O)O (stereo unspecified) | – | inactive | inactive | inactive | inactive | inactive | inactive | inactive | inactive | inactive |
| Cc1occc(=O)c1OC(=O)C(C)C | – | inactive | inactive | inactive | inactive | inactive | – | inactive | inactive | inactive |
| Nc1ccc2cc3ccccc3cc2c1 | 20.4 µM (active) and 17.8 µM (active) | – | – | inactive | inactive | inactive | – | – | – | – |
| Cc1ccc(-c2cc(C(F)(F)F)nn2-c2ccc(S(N)(=O)=O)cc2)cc1 | inactive | – | – | 54.3 µM (active) and 54.5 µM (active) and inactive | 48.8 µM (active) and 54.9 µM (active) and inactive | – | – | – | 60.9 µM (active) and inactive | inactive |
| O=C(OCc1ccccc1)c1ccc(O)cc1 | 31.7 µM (active) and 15.5 µM (active) | inactive | – | inactive | inactive | inactive | – | – | – | – |
| CCc1cc(C(C)(C)C)c(O)c(C(C)(C)C)c1 | – | inactive | inactive and 12.2 µM (active) | inactive | inactive | inactive | – | inactive | – | – |
| CC(=O)OCC1=C(C(=O)O)N2C(=O)[C@@H](NC(=O)Cc3cccs3)[C@H]2SC1 | – | inactive | inactive | inactive | inactive | inactive | inactive | inactive | – | – |
| O=C(O)c1cccc(C(=O)O)c1 | inactive | inactive | – | inactive | inactive | – | inactive | – | – | – |
| O=C(O[C@@H]1Cc2c(O)cc(O)cc2O[C@@H]1c1cc(O)c(O)c(O)c1)c1cc(O)c(O)c(O)c1 | 25.3 µM (active) and 38.5 µM (active) | – | inactive | – | inactive | inactive | – | – | – | – |
| O=C(O)c1cn(-c2ccc(F)cc2)c2cc(N3CCNCC3)c(F)cc2c1=O | inactive | inactive | – | inactive | inactive | – | inactive | – | – | – |
| CCC(C)(C)C(=O)O[C@H]1C[C@@H](C)C=C2C=C[C@H](C)[C@H](CC[C@@H]3C[C@@H](O)CC(=O)O3)[C@H]21 | inactive | inactive | – | inactive | – | inactive | inactive | – | – | – |
| C/C=C/c1ccc(OCC)c(O)c1 | – | inactive | inactive | inactive | inactive | inactive | inactive | inactive | – | – |
| CCOc1ccc2c(c1)C(C)=CC(C)(C)N2 | – | inactive | 27.2 µM (active) and 27.3 µM (active) | inactive | inactive | inactive | inactive | inactive | inactive | inactive |
| CC(=O)Nc1ccc(C(=O)CCl)cc1 | inactive | inactive | – | inactive | inactive and 11 µM (active) | – | – | – | – | – |
